From PubChem BioAssay
Compounds with a hit are over-represented: about 21% of the library has one in this group of screens.
Pf growth 48h – inhibits P. falciparum growth in the first generation, 48 h | P. falciparum luciferase growth in erythrocytes, 48 h | Potency, µM (doses to about 28.7 µM), for inactives: top-dose activity change, negative = inhibition, actives largely listed as inhibitors | 310,000 compounds, 5.9% hits | AID 504832; further: potency means the concentration at half of the fitted maximal effect; on the % scale 0 is the no-effect control and ±100 the full control effect
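First compound was added to culture medium, then infected red cells at 0.1% parasitemia and 2% hematocrit (final). After incubation at 37 C under 5% CO2, luciferase detection reagent was dispensed and light output recorded.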
Cycloheximide cs – counter-screen for Shiga toxin inhibitors: cycloheximide protein synthesis inhibition. AID 2314. max response, %. 300,000 compounds, 12% hits. cell reporter, cycloheximide protein synthesis inhibition counterscreen; in the data active means max response mostly above about 13%, no sharp cut-off; inactive means mostly below about 14%; further: read at 38.3 µM for the half of the compounds with a filed dose; 0% is about no effect
Pf growth 96h – P. falciparum growth inhibition at 96 hours. P. falciparum luciferase reporter growth, 96 h. 320,000 compounds, 6.9% hits. Potency, µM (series often up to 28.7 µM), for the others: at the top dose activity change, negative = inhibition, most hits filed as inhibitors; further: potency means the concentration at half of the fitted maximal effect; on the % scale 0 is the no-effect control and ±100 the full control effect
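P. falciparum expressing integrated firefly luciferase, in erythrocytes at 2% hematocrit, 0.05% parasitemia, incubated with compounds 96 h at 37 C, 5% CO2. Growth inhibition read as loss of luminescence; two-generation exposure targets delayed-death apicoplast inhibitors.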
NS1 function inh – blocks influenza NS1 protein function; Potency, µM (series often up to 46.1 µM), inactives show at the highest dose activity, positive = more growth; 270,000 compounds, 0.4% hits; AID 2326; calls by dose curve; further: potency means the concentration at half of the fitted maximal effect; actives are rising curves; nearly all actives have a fitted effect of over 50% in size
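In this qHTS, NS1 from influenza A is expressed in budding yeast, where it slows growth. Cells are switched from glucose to 2% galactose medium (pH 6.0, -URA), treated with compound, and growth recovery is read at OD600.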
Shiga toxin inh – blocks Shiga toxin action in Vero cells; 290,000 compounds, 9.2% hits; Vero cells, Shiga toxin protein synthesis inhibition reporter; inhibition, % at 38.7 µM; in the data active means inhibition mostly above about 28%, no sharp cut-off; inactive means mostly below about 43%; further: 0% is about no effect
An asterisk follows results filed as active; ? = inconclusive; · = not tested or not shown; [ ] = dose if it differs, or a comment. Unless noted, the call rests on the fitted dose curve; in most records, active means well fitted inhibition curve with a large enough effect; inconclusive means small, poorly fitted or top-dose-only effect, or another doubt; inactive means no such curve, though single readings can be large or run the other way.

SMILES	Pf growth 48h	Cycloheximide cs	Pf growth 96h	NS1 function inh	Shiga toxin inh
O=C(Nc1ccc(S(=O)(=O)N2CCCC2)cc1)c1cc(F)c(F)cc1Cl	-11%	16	-1%	-10%	-25
NS(=O)(=O)c1ccc(NC(=O)N2c3ccccc3Sc3ccccc32)cc1	?	-2	2.3µM*	2%	-10
Cn1cnc2cc(NC(=O)c3ccc(Cl)cc3)ccc21	204%	27*	?	-30%	55*
Cc1ccc(C(=O)NCCc2nnc3ccc(SCC(=O)Nc4ccccc4F)nn23)cc1	18%	-3	-16%	1%	-14
Cc1ccc(NC2=CC(=O)CC(c3ccc(Cl)cc3)C2)cc1 (centres undefined)	13µM*	2	?	-5%	-13
C/C(=N/NC(=O)c1ccncc1)c1ccc(NC(=O)c2ccc(Cl)cc2Cl)cc1	48%	63*	-1%	8%	43
COc1ccc(C)cc1-n1nnnc1SCn1nnc2ccccc2c1=O	·	-2	13%	-10%	-4
CCOC(=O)c1c(C)[nH]c(C(=O)O)c1C	·	2	18%	3%	-8
COc1ccc(-c2ncncc2-c2ccc(Cl)cc2)c(O)c1	8.3µM*	-2	7.4µM*	-7%	-8
CC(C)CC(=O)Nc1cc2nn(-c3ccccc3)nc2cc1Cl	·	74*	113%	-5%	115*
C=CCC1(Cl)C(=O)C(Cl)=C(N2CCOCC2)C1(OC)OC (centres undefined)	33%	-1	-14%	-4%	-9
COc1ccc(N2CCN(c3ncnc4c3[nH]c3ccccc34)CC2)cc1	?	-1	?	6%	-16
CCN(CC)S(=O)(=O)c1ccc(N2CCCC2)c(NC(=O)c2ccccc2OC)c1	?	2	10µM*	-4%	2
O=C(O)CCC(NC(=O)c1cncc(O)c1)C(=O)O (centres undefined)	·	-6	-16%	7%	-20
CCOc1ccc(S(=O)(=O)NCCC(=O)NCCc2ccc(C(C)C)cc2)cc1	-14%	·	?	·	·
CCCCSc1nnc(-c2c[nH]c3ccccc23)n1C	·	13	?	1%	37
Cc1cc(=O)n(-c2ccc(Cl)cc2)c(=O)[nH]1	11%	7	0%	-4%	29
Cn1c(=O)[nH]c(=O)c2c1nc(SCCO)n2Cc1ccccc1Cl	-26%	-3	?	4%	-10
N#Cc1c(-c2ccccc2)nc(-c2cccnc2)[nH]c1=O	-3%	-5	-18%	7%	-5
Cc1nn2c(N3CCOCC3)cc(C(C)C)nc2c1-c1ccccc1	-10%	-1	-10%	-3%	-8
CCC(C(=O)NC1CCCC1)N(C(=O)c1snc(C(N)=O)c1N)c1ccc(C)cc1C (centres undefined)	?	-4	?	5%	2
CCOc1ccc(NC(=O)Nc2cccnc2)cc1	51%	25*	11%	-2%	60*
C/C(=N\OCC(=O)OCC(=O)N(Cc1ccccc1)C(C)(C)C)c1ccc2c(c1)OCO2	30%	·	39%	·	·
CCOC(=O)c1c(CN2CCN(CCO)CC2)n(C)c2cc(Br)c(OC)cc12	10µM*	-5	36%	-3%	-13
CC(NCc1ccc(S(N)(=O)=O)cc1)C(=O)Nc1ccc([N+](=O)[O-])cc1Cl (centres undefined)	-9%	-5	11%	·	3
SMILES	Pf growth 48h	Cycloheximide cs	Pf growth 96h	NS1 function inh	Shiga toxin inh
CSC(=NCc1cccnc1)NS(=O)(=O)c1cccs1	7%	-3	·	-2%	-4
CCOC(=O)c1c(NC(=O)Cc2ccccc2)sc2c1CC(C)(C)NC2(C)C	?	-2	0.93µM*	15%	15
N#CC1=C2SCN(c3ccccc3)CN2C(=O)CC1c1c(Cl)cccc1Cl (centres undefined)	·	-1	1%	11µM*	24
O=C(C[n+]1cccc(CO)c1)Nc1nc2ccccc2s1	57%	34*	46%	2%	41
Cn1cc(Cl)c(-c2n[nH]c(=S)n2C2CCCCC2)n1	11%	-3	-17%	·	-3
O=[N+]([O-])c1ccc(OCCCOc2cccc3cccnc23)cc1	11%	1	?	9%	·
Clc1ccc(-c2nnc(-c3ccccc3Cl)o2)cc1	81%	46*	-23%	0%	115*
